The panel holds about 79,000 compounds, 15% with a hit somewhere; the sample as a whole holds those more often. Values without a mark were called inactive. Active and inactive are the calls of the source. No stated cut-off is given here; in the data, active means growth inhibition above about 70%; inactive means the rest.
Key:
[1] = NCI Yeast Anticancer Drug Screen. Data for the rad50 strain (AID 155);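 further: 0% = growth of vehicle-only cultures of the same strain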; settings: S. cerevisiae rad50 strain growth inhibition; at 50.0 µM; active compounds read high
How it was run: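 DNA repair mutant yeast, compound exposure, growth read-out; inhibition is taken relative to vehicle.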

[2] = NCI Yeast Anticancer Drug Screen. Data for the mec2-1 strain (AID 157); settings: S. cerevisiae mec2-1 strain, at 50.0 µM, active compounds read high
How it was run: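 Using mec2-1 yeast: add compound, measure growth, express inhibition versus vehicle-treated cultures.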

[3] = NCI Yeast Anticancer Drug Screen. Data for the sgs1 mgt1 strain (AID 161);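 further: 0% = growth of cultures given vehicle only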; settings: S. cerevisiae sgs1 mgt1 strain, at 50.0 µM, active compounds read high
How it was run: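 Compounds are added to genetically altered yeast, and growth is compared with cultures given vehicle alone to give percent inhibition.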

[4] = NCI Yeast Anticancer Drug Screen. Data for the cln2 rad14 strain (AID 165);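 further: 0% = growth equal to vehicle treated cultures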; settings: S. cerevisiae cln2 rad14 strain, at 50.0 µM, active compounds read high
How it was run: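 Yeast strain cln2 rad14, bearing defects in cell cycle control and DNA repair, serves as the test system; values reflect growth inhibition compared with vehicle.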

[5] = NCI Yeast Anticancer Drug Screen. Data for the bub3 strain (AID 167); settings: S. cerevisiae bub3 mutant strain, at 50.0 µM, active compounds read high
How it was run: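 In this screen, a yeast mutant lacking normal mitotic checkpoint function is challenged with compound. Relative growth versus vehicle gives the inhibition value.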

[6] = NCI Yeast Anticancer Drug Screen. Data for the mlh1 rad18 strain (AID 175); settings: S. cerevisiae mlh1 rad18 strain growth inhibition; at 50.0 µM; active compounds read high
How it was run: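 Steps: expose repair-defective yeast to compound; measure growth; express inhibition against vehicle-treated controls.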

SMILES | growth inhibition [1] | growth inhibition [2] | growth inhibition [3] | growth inhibition [4] | growth inhibition [5] | growth inhibition [6]
CCOC(=O)C(CC(C)C)NC(=O)c1cnc2ccccc2c1 (stereo unspecified) | 26.6% | -0.7% | 25.6% | -13.8% | 26.2% | 21.9%
N#CC1(c2nc3ccccc3o2)C(=O)C(=O)N(C2C3CC4CC(C3)CC2C4)C(=O)C1=O (stereo unspecified) | -8.65% | 6.05% | -39.1% | 16.2% | -5.75% | -9.35%
N#CCCBr | 23.9% | 0.15% | 7.45% | -22.6% | 15.7% | 31.1%
CCc1ccc(NC(=O)Nc2cccc(Cl)c2)cc1 | -5.8% | 14.4% | -5.35% | -19.6% | -0.55% | 4.9%
COc1ccccc1NC(=O)CC(=O)N/N=C/c1ccc(N(CCC#N)S(=O)(=O)c2ccccc2)cc1 | -48.4% | 0.8% | -20.6% | 10.4% | -15.8% | -14.5%
Cc1ccc(COC(=O)Nc2ccc(C)c(NC(=O)OCc3ccc(C)cc3)c2)cc1 | 14.4% | -1.15% | 11.7% | -2.9% | -3.8% | 30.1%
CCCCCCCCCCCCCCCCCC(=O)Oc1c(C(C)(C)C)cc([N+](=O)[O-])c(C)c1[N+](=O)[O-] | 98.2% (active) | 99.2% (active) | 98.8% (active) | 98.9% (active) | 99.2% (active) | 98.2% (active)
NC(=S)N/N=C/C1=C(Cl)c2ccccc2C1 | 7.45% | 6.5% | 1.15% | -4.45% | -2.55% | 13.2%
Cn1c2ccccc2c2ccc3c(c21)C(=O)NC3=O | 15.6% | 10.7% | -7.75% | -7.7% | -21.9% | 13.3%
CCCS(=O)(=O)CCC(=O)c1ccccc1 | -4% | -7.9% | -9% | -13.8% | 0.85% | 2.7%
CC1=C(CCC(C)N)C(C)(C)CCC1 (stereo unspecified) | 29% | 14.7% | 28% | 7.75% | 11.4% | 12.8%
O=C(/C=C/c1ccccc1)c1cccc([N+](=O)[O-])c1 | 26% | 14.6% | 21.4% | 54.9% | 41.9% | 4.4%
CCSc1ccc(N=[N+]([O-])c2ccc(SCC)c(Cl)c2)cc1Cl | -5.6% | 10.8% | 1.65% | -17.1% | -4.6% | 9.3%
COc1ccc(/C=C/C(=O)OCCC(C)C)cc1 | 3.7% | -16.3% | 3.5% | 16.9% | -21.2% | -16.7%
C=C(c1ccccc1)C1(O)CCCCC1N(C)C (stereo unspecified) | -24.4% | -13.8% | 0.7% | -12.3% | 10.9% | 12.4%
CC(C)NC(=O)C(C(C)C)C(C)(C)C (stereo unspecified) | -2.95% | 5.25% | 1.35% | 12.1% | 9.2% | -2.15%
O=C(CBr)c1c2c(cc3c1CCCC3)CCCC2 | 1.75% | -1.35% | -2.05% | -4.9% | 33% | -16.6%
CNC(=O)c1ccc(C(C)C)cc1 | 0.3% | -1.95% | -5.3% | -10.7% | 4.2% | 0.65%
Cc1ccc(N=c2oc3c(ccc4ccccc43)nc2Nc2ccc(C)cc2)cc1 | -33.5% | -32.5% | -46.2% | -35.5% | -32.8% | -19%
NC(N)=NC(CC(=O)O)c1ccccc1 (stereo unspecified) | -1.15% | -20% | -26.4% | -26.2% | -46.4% | 10.2%
CC1OC(c2ccccc2)=CC(OCc2ccccc2)[C@H]1OCc1ccccc1 (stereo partly specified) | -18.9% | -23.6% | -19% | -50.8% | -33% | 2.95%

SMILES | growth inhibition [1] | growth inhibition [2] | growth inhibition [3] | growth inhibition [4] | growth inhibition [5] | growth inhibition [6]
COC(=O)CCc1ccc(C2CO2)cc1 (stereo unspecified) | -1.4% | 6.15% | -9.5% | -0.2% | -11.2% | 10.3%
COc1ccccc1NC(=O)C(=O)C1C(=O)Nc2ccccc2S1=O (stereo unspecified) | -14.3% | -21.1% | -44.6% | 2.45% | -41% | -45.5%
CCOc1ccc(N=Nc2c(C)nc(N)nc2-c2ccccc2)cc1 | 20.1% | -14.7% | 4.1% | -4.75% | 35.4% | 24.4%
COc1ccc(C23C(=O)c4ccccc4N2O[C@H]2C(=O)N(c4ccccc4)C(=O)[C@H]23)cc1 (stereo partly specified) | -22.2% | 20.1% | -36.5% | 7.9% | -30.6% | -21.1%
CSC1(C)CC2C(CC1N1CCCCC1)C2(C)C (stereo unspecified) | -28.4% | -16.4% | -46.4% | 5.8% | -24% | -35.9%
CC1(COc2ccccc2)NC(=O)c2ccccc2O1 (stereo unspecified) | -5.85% | -13.4% | 10.6% | -46.2% | 0.85% | -6.25%
O=S(Cc1ccccc1)CC(O)CO (stereo unspecified) | -24.9% | 5.95% | 2.7% | -41.2% | 10.3% | -0.85%
Cc1cc(S(=O)(=O)Nc2n[nH]c(Nc3ccc4ccccc4c3)n2)c(S)cc1Cl | 34.2% | 5.85% | 29.2% | 36.5% | 35.9% | 39.9%
COc1ccc(NC(=O)c2cc3ccccc3cc2OC(=O)NC(C)(C)C)cc1 | -12.5% | -13.3% | -7.15% | 2.5% | -0.15% | -32.8%
Nc1c(C(=O)Nc2cccc3c2C(=O)c2ccccc2C3=O)ccc2c1C(=O)c1ccccc1C2=O | 35.1% | 10.1% | 43.3% | 26.7% | 2.75% | 24%
COc1ccc(C2c3cc4c(cc3OC(Nc3ccccc3)C2C)OCO4)cc1 (stereo unspecified) | 9% | 9.95% | 30% | 43.8% | 27.1% | 33.6%
CCC1(CC)SCC(C)(O)NC1=O (stereo unspecified) | 1.95% | -12.5% | -7.15% | -35.4% | -10.6% | -4.75%
Cc1ccc(S(=O)(=O)NN=C2CCS(=O)CC2)cc1 (stereo unspecified) | -19.6% | 10.7% | 7.6% | -32.4% | -10.5% | -28.5%
COc1cccc(C(=O)O)c1[N+](=O)[O-] | -19.1% | -26.6% | -24% | -46.1% | -6.05% | -1%
CC1CN(C(=O)Nc2ccc([N+](=O)[O-])cc2)CC(C)O1 (stereo unspecified) | -16.1% | -36.5% | 13.7% | 3.5% | -3.65% | 6.25%
N#CSC1CCCCC1SC#N (stereo unspecified) | 11.3% | 5.8% | 7.35% | -13.7% | -2.55% | 5.6%
CC/C(=C/CO)c1ccccc1 | 46.5% | 5.65% | 17.6% | 6.05% | 10.8% | 36.4%
COc1cc(-c2cc(-c3cc([N+](=O)[O-])c(/C=N/NC(=O)c4ccncc4)o3)ccc2OC)ccc1C | 17.5% | 8.2% | -8.1% | 26.9% | 11.2% | 8.3%
O=CC(O)C(O)C(O)C1CNC(=S)O1 (stereo unspecified) | 4.9% | -14.7% | -10.3% | -2.25% | 4.05% | 6.9%
C/C(O)=C(/C=NC(=S)c1ccncc1)C(=O)Nc1ccccc1 | -36.8% | -1.8% | -49% | -26.5% | -45.1% | -36.3%
